Source: PubChem (National Center for Advancing Translational Sciences (NCATS))
HCMV inh: inhibitors of human cytomegalovirus; activity change, negative = inhibition, % at 57.5 µM; HFF cells, HCMV-luciferase reporter, 72 h; stronger effect = lower value; 410,000 compounds, 4.5% hits; in the data active = activity change below about -60%; inconclusive = no clear call, values can overlap the other calls; inactive = above about -39%
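Cell-based, HFFs, 1000 cells/well, 16 h 37C; cpds in DMSO + HCMV-luc, MOI 1 PFU/cell; 72 h 37C; OneGlo luminescence after 5 min RT; norm. to buffer vs Salinomycin 10uM.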
Pf growth 96h: P. falciparum growth inhibition at 96 hours; P. falciparum luciferase reporter growth, 96 h; Potency, µM (top dose mostly 28.7 µM), usual class: inhibitors; 320,000 compounds, 6.9% hits; AID 504834
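Erythrocytes infected with luciferase-expressing P. falciparum were dispensed at 2% hematocrit and 0.05% parasitemia (final), then incubated with compounds 96 hours at 37 C in 5% CO2. Luminescence after detection reagent addition reported growth.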
HCV inh: blocks hepatitis C virus; Huh7.5.1 HCVcc-Cre infection, luciferase reporter, 44 h; Potency, µM (highest dose often 41.8 µM), usual class: inhibitors; 340,000 compounds, 3.4% hits
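Cells (1,000/well) were plated 4 h before compound, then infected with HCVcc-Cre virus (~0.5 moi). After 44 h further culture, infection was read as luciferase luminescence following a 15 min substrate incubation at room temperature.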
Pf growth 48h: P. falciparum growth inhibition at 48 hours (one generation); P. falciparum luciferase growth in erythrocytes, 48 h; Potency, µM (highest dose often 28.7 µM), usual class: inhibitors; 310,000 compounds, 5.9% hits
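Firefly luciferase activity from engineered P. falciparum reports growth; inhibitors lower the luminescent signal. Cultures contained 2% hematocrit erythrocytes at 0.1% final parasitemia.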
Hits are given with their value; – = inactive; ? = inconclusive; · = no result given. Most compounds without a hit are left out; they make up all but 13% or so of the library. Unless noted, calls come from the whole dose curve; as a rule, active = well fitted inhibition curve with a large enough effect; inconclusive = small, poorly fitted or top-dose-only effect, or another doubt; inactive = no such curve, though single readings can be large or run the other way.

SMILES	HCMV inh	Pf growth 96h	HCV inh	Pf growth 48h
CCCCC1CC2=C(C(=O)OC(C)(C)O2)C(c2ccc(F)cc2)O1 (stereo not drawn)	–	·	·	·
CC(C(=O)Nc1ccc2c(c1)OCO2)c1ccc([N+](=O)[O-])cc1 (stereo not drawn)	?	?	–	2.3µM
O=C(Nc1sc2c(c1C(=O)Nc1ccccc1Cl)CCCC2)c1ccccc1F	–	·	·	·
COc1cccc(-c2nc(N3CCCC3)c3ccccc3n2)c1O	–	–	5.01µM	–
COc1cccc(N2CC(NC(=O)c3ccc(S(=O)(=O)N4CCOCC4)cc3)CC2=O)c1 (stereo not drawn)	–	·	·	·
CCOC(=O)N1CCN(C(=O)CSc2nc3c([nH]c4ccccc43)c(=O)n2CCOC)CC1	–	12µM	–	?
CC(=O)Oc1ccccc1/C=C1\CCOC1=O	-62.4	–	–	·
CC(C)Oc1ccc(C(=O)N2CCN(C(=O)c3ccco3)CC2)cc1	–	10µM	–	–
O=C(NCc1cccnc1)c1ccc2c(c1)OCO2	–	9.3µM	–	–
Cn1c(=N)n(CC(=O)c2ccc(Br)cc2)c2ccccc21	–	·	6.3µM	·
Cc1occc1C(=O)N/N=C/C(Br)=C\c1ccccc1	–	1.31µM	?	–
COc1cc2c(cc1NC(=O)COc1ccc(Br)cc1C)oc1ccccc12	–	·	·	·
COc1ccc(CC(=O)NCC(c2ccc(N(C)C)cc2)N2CCOCC2)cc1 (stereo not drawn)	–	·	·	·
CCC(=O)N1CCc2cc(S(=O)(=O)NC(CC(C)C)C(=O)NCc3ccc(F)cc3)ccc21 (stereo not drawn)	–	·	·	·
COc1cccc(CN2CC(C(=O)NCCN3CCOCC3)CCC2=O)c1 (stereo not drawn)	–	15µM	–	–
O=C(Nc1cccc([N+](=O)[O-])c1)Nc1ccc2c(c1)OCCO2	–	–	–	–
CNC(=O)c1ccc(NC(=O)c2ccc3c(=O)n4c(nc3c2)CCC4)cc1	–	?	–	–
Cc1ccc(C)c(N(C)C(=O)CCNC(=O)Cn2cnc3ccccc3c2=O)c1	–	·	·	·
CCc1ccc(-n2nc(C)c3c(C)cc(=O)n(CC(=O)Nc4cc(C)ccc4C)c32)cc1	–	·	·	·
CCc1ccc(C(=O)c2cn(CC(=O)Nc3cc(OC)cc(OC)c3)c3ccc(CC)cc3c2=O)cc1	–	·	·	·
Cc1cc(NC(=O)C2CCN(S(=O)(=O)c3ccc4[nH]c(=O)oc4c3)CC2)ccc1Br	–	·	·	·
COc1ccc(S(=O)(=O)NCC(c2ccco2)N2CCc3ccccc3C2)cc1 (stereo not drawn)	-95	–	–	–
Cc1nc2nc(CNC(=O)c3cccc(F)c3)nn2c(C)c1CCC(=O)Nc1cccc(Cl)c1	–	·	·	·
Cc1cc(C)n(-c2nc3ccccc3s2)n1	–	–	–	–
COc1ccc(NC(=O)c2cc(C(C)=O)n3ccccc23)cc1	–	·	·	·
SMILES	HCMV inh	Pf growth 96h	HCV inh	Pf growth 48h
CC(Nc1ccc(S(=O)(=O)N2CCN(C)CC2)cc1[N+](=O)[O-])c1ccccc1 (stereo not drawn)	–	?	?	?
Cc1cccc(N(CC(=O)NCCSc2ccc(Cl)cc2)S(C)(=O)=O)c1C	–	·	·	·
O=C(COC(=O)c1cc(-c2ccccc2)nc2c(Cl)cccc12)c1ccc(F)cc1	–	·	·	·
O=C(Nc1ccnn1C1CCN(C(=O)c2ccccc2C(F)(F)F)CC1)C1CC1	-78	–	–	–
CC[C@@]12C(=O)N(c3ccccc3)C(=O)N1[C@H](c1cccc(C)c1)[C@@H]1C(=O)N(Cc3ccccc3)C(=O)[C@@H]12	–	6.6µM	–	?
CCc1ccc(OCC(=O)NC2CC(C)(C)NC(C)(C)C2)cc1	–	6.6µM	–	?
COC(=O)Cn1c(=N)n(CCN2CCCCC2)c2ccccc21	–	–	–	–
O=C(c1ccc(Cn2cc(Cl)cn2)o1)N1CCN(Cc2ccc3c(c2)OCO3)CC1	·	13µM	–	?
Cc1cc(C)cc(-n2nc(C)cc2N)c1	–	–	10µM	·
CCOc1ccccc1CNCc1cccn1-c1nnc(N2CCN(c3ccccc3)CC2)s1	-98	·	·	·
Cc1cc(N2CCN(C)CC2)nc2ccc(NC(=O)Nc3ccc(Cl)cc3)cc12	–	·	·	·
CC(NC(=O)c1ccc(Br)o1)C1CCCO1 (stereo not drawn)	–	–	–	–
Cc1ccc(S(=O)(=O)N(C)c2ccc(C(=O)N3CCN(Cc4ccc5c(c4)OCO5)CC3)cc2)cc1	-95	?	4.5µM	·
COc1cccc(CNC(=O)Nc2cc(C(=O)NCc3cccc(F)c3)ccc2N2CCCC2)c1	–	·	·	·
